High-throughput results deposited in PubChem BioAssay by several laboratories.
Shown are actives, neighbours in structure and some others; about 3.7% of the full set was active somewhere.
tim10-1 inh – growth inhibitors of tim10-1 mutant yeast. 2.2% of 330,000 active. inhibition, % at 20 µM. S. cerevisiae tim10-1 ts strain growth, BacTiter-Glo, 24 h. AID 463190;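 active = inhibition of at least 40%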;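 note: mutant grown at 25 °C; 0% = DMSO wells with yeast and 100% = wells holding no yeast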
tim23-1 inh – tim23-1 yeast growth inhibition | AID 463212 | S. cerevisiae tim23-1 growth, BacTiter-Glo luminescence, 24 h | 1.3% of 330,000 active | inhibition, % at 20 µM;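 active = growth inhibition of the mutant yeast at or above 50%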;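 note: temperature-sensitive mutant grown at 25 °C; plate controls were DMSO-treated mutant yeast for no effect and medium wells lacking yeast for full effect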
TIM10 inh – growth inhibitors of TIM10 yeast strain | AID 463195 | S. cerevisiae TIM10 strain growth, BacTiter-Glo luminescence, 24 h | inhibition, % at 10 µM | 1.4% of 330,000 active;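 active = inhibition of 40% or more at the single tested concentration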;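 note: wild-type TIM10 isogenic control strain grown at permissive 25 °C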
V-ATPase pHluor – regulators of yeast V-ATPase proton transport; S. cerevisiae, pHLuorin cytosolic pH fluorescence; response, % at 10 µM; 0.37% of 350,000 active; in the data active = response mostly above about 7.3%, no sharp cut-off; inactive = mostly below about 5.4%; note: actives read high
PfHsp90 yeast 2 – reduces growth (ATP signal) of yeast expressing P. falciparum Hsp90. S. cerevisiae expressing PfHsp90, BacTiter-Glo ATP, 48 h; yeast lacking PDR1 and PDR3 efflux regulators. inhibition, % at 9.4 µM. 0.32% of 310,000 active. AID 504621;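 active = every replicate shows inhibition above about 80%, whatever the replicate mean, limit read from the data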;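 note: 0% = DMSO neutral controls and 100% = 20 µM radicicol positive controls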
tim10-1 confirm – tim10-1 yeast growth inhibition, confirmed; inhibition, % at 20 µM; 56% of 7,400 active; AID 463213; shares compounds with tim10-1 inh; S. cerevisiae tim10-1 ts strain growth, BacTiter-Glo, 24 h;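 active = inhibition of yeast growth at or above a set limit in either of two repeat tests at 20 µM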;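 note: tim10-1 mutant grown at permissive 25 °C to find synthetic lethal compounds; 0% = DMSO yeast wells and 100% = medium wells without yeast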
tim10 confirm – confirmation of TIM10 yeast growth inhibitors | shares compounds with TIM10 inh | S. cerevisiae tim10 strain growth, BacTiter-Glo luminescence, 24 h | inhibition, % at 10 µM | 63% of 4,600 active;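 active = inhibition of yeast growth at or above a set limit in either of two replicates at 10 µM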;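 note: this counterscreen used the strain with wild-type TIM10; 0% = yeast with DMSO and 100% = medium wells lacking yeast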
tim23-1 confirm – tim23-1 yeast growth inhibition, confirmed. shares compounds with tim23-1 inh. S. cerevisiae tim23-1 growth, BacTiter-Glo luminescence, 24 h. inhibition, % at 20 µM. 83% of 4,400 active;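 active = inhibition above about 39% in either of two replicate wells at 20 µM, limit read from the data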;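 note: temperature-sensitive tim23-1 mutant grown at 25 °C; 0% = DMSO wells with yeast and 100% = medium wells without yeast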
* marks the source's active call; other numbers are inactive results; nt = no result shown.

SMILES | tim10-1 inh | tim23-1 inh | TIM10 inh | V-ATPase pHluor | PfHsp90 yeast 2 | tim10-1 confirm | tim10 confirm | tim23-1 confirm
CCCC#Cc1ccc2c(c1)O[C@@H](CN(C)Cc1ccc3c(c1)OCO3)[C@H](C)CN([C@@H](C)CO)S2(=O)=O | nt | nt | nt | 3.4 | nt | nt | nt | nt
Cc1nc(Nc2cccc(F)c2)c2oc3ccccc3c2n1 | 44.3* | 54.7* | 5.3 | 2.1 | -10.0 | 29.3 | nt | 60.2*
Oc1ccc(Cl)cc1CNc1nccs1 | -15.3 | 16.5 | -13.7 | 3.9 | -9.6 | nt | nt | nt
O=C(OCC(=O)N1CCN(c2ccccc2)CC1)c1cccc(Cl)c1 | 32.0 | 12.7 | -29.2 | -2.4 | -13.3 | nt | nt | nt
Cc1ccc(OCCC(=O)OCC(=O)NC(=O)c2ccccc2)cc1 | 6.9 | 4.5 | -3.6 | 0.5 | -2.6 | nt | nt | nt
O=C(NN=C1CCCCCCCCCCC1)c1ccncc1 | -1.4 | 14.6 | -7.2 | 0.7 | 41.1 | nt | nt | nt
S=c1[nH]nc(-c2ccc(Cl)cc2)n1/N=C/C=C/c1ccco1 | 44.6* | 51.4* | 36.2 | -0.4 | -5.6 | 29.5 | nt | 37.9
CC(C)=CCN1CCN(Cc2cccn2-c2ncccn2)CC1CCO (configuration not stated) | 0.8 | 10.2 | -16.2 | 0.2 | 9.0 | nt | nt | nt
COc1ccc(/C(N)=N/OC(=O)c2cccc([N+](=O)[O-])c2)cc1 | 42.1* | 66.2* | 31.7 | 0.0 | -41.1 | 54.0* | nt | 73.9*
N/C(=N\OC(=O)Nc1ccc(Cl)cc1)c1ncc(C(F)(F)F)cc1Cl | 52.8* | 75.4* | 68.8* | -0.3 | -11.3 | 64.2* | 80.4* | 73.0*
CCOC(=O)c1cnc(-n2nc(C)cc2C)nc1NC(C)c1ccccc1 (configuration not stated) | 44.4* | 54.2* | 52.8* | 4.8 | nt | 30.3 | 56.5* | 44.7*
O=C(CN1CCC(n2nnc3cc(F)ccc32)CC1)N1CCCc2ccccc21 | 29.7 | 11.8 | 7.5 | -2.3 | nt | nt | nt | nt
Cc1ccc(-c2nc3cccnc3s2)cc1NS(=O)(=O)c1cccs1 | 42.5* | 57.7* | 6.5 | 0.2 | -38.1 | 32.3* | nt | 53.0*
Brc1ccc(-c2nc(N/N=C/c3cccnc3)c3ccccc3n2)cc1 | 82.0* | 80.5* | 67.4* | 3.8 | 15.1 | 6.3 | 55.5* | 85.9*
Cc1ccc(-c2cc(-c3ccccc3C)[nH]n2)c(O)c1 | 48.5* | 74.3* | 49.3* | -1.3 | -15.7 | 58.4* | 57.2* | 54.2*
COc1ccc(CN2C(=O)C(CC(=O)NCCCCc3ccccc3)CC(C(=O)N(C)C)=C2C)cc1 (configuration not stated) | nt | nt | nt | 0.8 | nt | nt | nt | nt
Cc1ccc2occ(/C=N/NC(=O)c3ccc(O)cc3)c(=O)c2c1 | 14.5 | 43.0 | -3.3 | -0.5 | nt | nt | nt | nt
COc1ccc(Cl)cc1NC(=O)C1CC(c2c(F)cccc2Cl)=NO1 (configuration not stated) | 80.1* | 64.8* | 64.7* | -4.5 | 5.1 | 75.8* | 71.9* | 84.6*
COc1cc(CN2CCN(C(=O)c3cccc4ccccc34)CC2)cc(OC)c1O | -9.7 | 4.6 | 3.1 | -5.3 | -8.3 | nt | nt | nt
COc1ccc(NC(=O)CCC(=O)N/N=C/c2ccc([N+](=O)[O-])s2)cc1 | 50.5* | 62.5* | 83.2* | 1.5 | 116.3* | 38.6* | 25.2 | 62.1*
O=C(Nc1ccc(-c2cn3ccccc3n2)cc1)c1ccc(Cl)cc1 | -5.0 | 11.5 | 2.6 | 1.8 | -26.8 | nt | nt | nt
CCC(C(=O)O/N=C(\N)c1ccc(C)cc1)c1ccccc1 (configuration not stated) | 68.7* | 54.1* | 64.5* | 0.9 | 12.6 | 60.9* | -14.9 | 67.6*
CCCCn1c(N)c(N(CC(C)C)C(=O)CCC2CCCCC2)c(=O)[nH]c1=O | 5.0 | 8.0 | 6.6 | -0.5 | -5.9 | nt | nt | nt
COc1ccc(/C=C2\COc3ccccc3C2=O)cc1OC | 56.8* | 69.6* | 50.2* | -0.8 | 14.1 | 57.4* | 11.6 | 58.0*
COc1ccc(NC(=O)CSc2nnc(NC(=O)c3ccco3)s2)cc1OC | -5.7 | 4.1 | 4.1 | 4.3 | -17.0 | nt | nt | nt
SMILES | tim10-1 inh | tim23-1 inh | TIM10 inh | V-ATPase pHluor | PfHsp90 yeast 2 | tim10-1 confirm | tim10 confirm | tim23-1 confirm
O=[N+]([O-])c1ccc(NC(=S)NCCc2ccc(Cl)cc2)cc1 | 64.7* | 65.1* | 72.0* | 2.9 | 107.6* | 72.7* | 85.4* | 67.6*
COc1ccc(N2CCN(C(=O)c3oc4ccccc4c3NC(=O)CCc3cc(OC)no3)CC2)cc1 | 30.6 | 27.0 | 11.6 | -1.0 | 5.5 | nt | nt | nt
CCCCNC(=O)c1sc2ncnc(N3CCc4ccccc4C3)c2c1C | 47.5* | 54.8* | 43.2* | 1.7 | nt | 34.8* | 36.2* | 51.1*
O=C(OCc1nnc(-c2ccccc2)o1)c1ccc([N+](=O)[O-])o1 | 78.2* | 80.0* | -36.1 | 4.3 | nt | 58.8* | nt | 84.0*
Cc1ccc(S(=O)(=O)CNC(=S)c2ccc3ccccc3c2)cc1 | 43.0* | 52.5* | 33.9 | 0.9 | -14.2 | 20.4 | nt | 49.6*
CCOC(=O)C1=CN(Cc2ccco2)S(=O)(=O)N(CC)C1c1ccc(F)c(Cl)c1 (configuration not stated) | 15.9 | 46.1 | -1.8 | -0.7 | 27.7 | nt | nt | nt
Cc1ccc(Nc2nc(N)c(C#N)c(CC#N)c2C#N)cc1 | 8.9 | 6.5 | 2.7 | -1.9 | 1.4 | nt | nt | nt
O=C(OC(c1ccccc1)c1nccc2ccccc12)c1cc([N+](=O)[O-])cc([N+](=O)[O-])c1 (configuration not stated) | 53.9* | 57.0* | 42.7* | -3.9 | -61.3 | 44.5* | -6.6 | 47.3*
CCCNC(=O)c1nnsc1S(=O)c1ccc(Cl)cc1 (configuration not stated) | 90.6* | 82.2* | 82.7* | 2.5 | 105.0* | 87.4* | 95.7* | 91.2*
COc1ccc(SN=C2C(C)=CC(=O)C=C2C)cc1 | 70.9* | 75.0* | 91.3* | 2.5 | 91.2* | 73.0* | 96.4* | 74.5*
COc1ccc(-c2csc(NC(=O)C3CC(=O)N(Cc4ccccc4)C3)n2)cc1OC (configuration not stated) | 8.2 | 10.6 | 4.3 | 0.1 | 17.0 | nt | nt | nt
COc1cc(S(=O)(=O)N2CCN(c3ccccn3)CC2)ccc1Br | 3.7 | 38.4 | -6.5 | -1.6 | -3.7 | nt | nt | nt
COc1ccc(-c2cc(N)n(S(=O)(=O)c3c(F)c(F)c(F)c(F)c3F)n2)cc1OC | 67.7* | 70.3* | 74.8* | -3.6 | -11.3 | 75.2* | 73.7* | -23.1
COC(=O)c1ccc(/C=C(\C#N)C(=O)NC(C)c2ccccc2)cc1 (configuration not stated) | 64.3* | 66.5* | 61.3* | -3.5 | -14.6 | 62.2* | 57.5* | 58.0*
O=C(NC(=S)Nc1ccccn1)c1ccc(-c2ccccc2)cc1 | 25.9 | 24.4 | -2.8 | -0.5 | 6.6 | nt | nt | nt
CC(C)CN1C(=O)C(=Nc2cccnc2)c2ccccc21 | 27.4 | 14.3 | 7.9 | -0.9 | -16.2 | nt | nt | nt
COc1ccc(CN2C(=O)c3ccccc3C2C(=O)NC2CCC(C)CC2)c(OC)c1 (configuration not stated) | 14.5 | 15.4 | 1.4 | 0.0 | -24.6 | nt | nt | nt
O=C(Nc1ccc(Nc2ccccc2)cc1)c1ccc(Br)o1 | 40.6* | 52.0* | 39.3 | -0.5 | 4.5 | 32.7* | nt | 80.0*
O=C(NC1CCCC1)c1ccc(Cl)s1 | -15.5 | 6.4 | -11.3 | 2.8 | 0.7 | nt | nt | nt
Cc1ccc(C(=O)Nc2cccc3cccnc23)cc1C | 11.0 | 35.8 | 8.6 | -4.7 | -6.1 | nt | nt | nt
